{
  "source": "paper PMC5540273",
  "about": "(PLoS ONE, 2017);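 further: KINOMEscan kinase panel screen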",
  "data": [
    {"tested_on": "TSSK3", "settings": "concentration: 1 μM, replicates: in singlicate; n = 1", "units": {"%Inh": "%"}, "values": [
      {"smiles": "CS(=O)(=O)c1ccc(-c2c(-c3ncn[nH]3)sc(N3CCOCC3)c2C#N)cc1", "%Inh": 5},
      {"smiles": "CCn1c(-c2cccnc2O)nc2cnccc21", "note": "[SB-736715]", "%Inh": 0},
      {"smiles": "Cc1cc(-c2ccc3c(c2)CC[C@@H](N[C@@H](C)c2ccccc2)C3)cnc1N.Cl", "note": "[GW412617]", "%Inh": 19},
      {"smiles": "COc1ccccc1CNC(=O)c1cc(C(=O)c2ccccc2C)c[nH]1", "note": "[GSK364507]", "%Inh": 6},
      {"smiles": "Cc1cccc(-c2nc(-c3ccc(S(C)(=O)=O)cc3)sc2-c2ccnc(NCCc3ccccc3)c2)c1", "%Inh": 0},
      {"smiles": "CC(=O)Nc1nc2cnc(Nc3cc(NC(=O)c4cccc(CCC#N)c4)ccc3C)nc2s1", "%Inh": 0},
      {"smiles": "Cc1cccc(-c2nc(C)cc(Nc3ccncc3)n2)n1", "note": "[GSK257997]", "%Inh": 17},
      {"smiles": "CS(=O)(=O)c1ccc(-c2nc3n(c2-c2ccncc2)CCC3)cc1", "note": "[SKF-105942]", "%Inh": 6},
      {"smiles": "Cl.c1ccc(-c2n[nH]cc2-c2ccnc(-c3ccc(CN4CCOCC4)cc3)c2)nc1", "note": "[GW776245]", "%Inh": 0},
      {"smiles": "Nc1ncnc2[nH]c(-c3ccccc3)nc12", "note": "[AH5015]", "%Inh": 7},
      {"smiles": "O=C(O)COc1ncnc2cc(-c3ccc4[nH]ncc4c3)sc12", "%Inh": 0},
      {"smiles": "COc1cc2ncn(-c3cc(OCC4CCCO4)c(C(N)=O)s3)c2cc1OC", "note": "(centres unmarked) [GSK204607]", "%Inh": 10},
      {"smiles": "Cc1ccc(NC(=O)Nc2cc(C(C)(C)C)nn2-c2ccccc2)cc1", "note": "[GSK1014915]", "%Inh": 14},
      {"smiles": "Cc1cccc(-c2nc(Nc3ccc4[nH]ncc4c3)c3ccccc3n2)n1", "note": "[GW857175]", "%Inh": 51},
      {"smiles": "CC(C)(C)c1ccc(C(=O)Nc2cn3cc(Cl)ccc3n2)cc1", "%Inh": 0},
      {"smiles": "Cn1cncc1-c1ccc2ncnc(Nc3ccc(OCc4ccccc4)cc3)c2c1", "note": "[GW320571]", "%Inh": 16},
      {"smiles": "O=C(Nc1n[nH]c2nc(-c3nccs3)c(Br)cc12)C1CC1", "note": "[SB-742251]", "%Inh": 15},
      {"smiles": "CN1C(=O)C(Nc2ccc(Cl)c(C(=O)O)c2)=C(c2ccc(Cl)cc2)C1=O", "note": "[SB-404290]", "%Inh": 0},
      {"smiles": "Cc1cc(N2Cc3ccccc3C2)nc(Nc2ccc(S(=O)(=O)N3CCOCC3)cc2)n1.Cl", "note": "[GSK1669917]", "%Inh": 8},
      {"smiles": "CN(C)CCN(C)C(=O)c1cc(-c2ccncc2)c(-c2ccc(Cl)c(O)c2)o1.Cl.Cl", "note": "[SB-710397]", "%Inh": 24},
      {"smiles": "Cc1csc(-c2nc(Nc3ccncc3)c3ccccc3n2)n1", "note": "[GW869640]", "%Inh": 23},
      {"smiles": "Cc1ccc(NC(=O)Nc2cccc(Cl)c2)cc1-c1ccc(C(=O)Nc2ccncc2)cc1", "note": "[GSK1398468]", "%Inh": 8},
      {"smiles": "O=C(Nc1n[nH]c2cc(-c3cccc(F)c3F)ccc12)C1CC1", "note": "[SB-733894]", "%Inh": 0},
      {"smiles": "O=C(Nc1ccccc1)Nc1cccc(Oc2ccc3nccn3n2)c1", "%Inh": 0},
      {"smiles": "Cl.O=C(Nc1cccc(-c2nn3ncccc3c2-c2ccnc(Nc3cccnc3)n2)c1)c1c(F)cccc1F", "note": "[GSK312879]", "%Inh": 9},
      {"smiles": "O=C(Nc1n[nH]c2nc(-c3nccs3)c(Br)cc12)C1CCCC1", "note": "[SB-742609]", "%Inh": 0},
      {"smiles": "COc1cc(Nc2nccc(N3CCC(NC(=O)Nc4cc(C)ccc4C)C3)n2)cc(OC)c1OC", "note": "(centres unmarked) [GSK1379762]", "%Inh": 21},
      {"smiles": "COc1cc2nccc(Nc3ccc(NC(=O)c4ccc(C)cc4)c(O)c3)c2cc1OC.Cl", "note": "[GW440132]", "%Inh": 18},
      {"smiles": "O=C(Nc1ccc2c(c1)OCO2)NC1CCN(c2ccnc(Nc3ccc(F)cc3)n2)C1", "note": "(centres unmarked) [GSK1379724]", "%Inh": 18},
      {"smiles": "O=C1NC(=O)C(N2CCc3ccccc32)=C1c1ccccc1Cl", "note": "[SB-373598]", "%Inh": 18},
      {"smiles": "Fc1cccc(COc2nnc(-c3ccc4c(c3)CCO4)o2)c1", "%Inh": 0},
      {"smiles": "Cc1cccc(-c2nc(Nc3cccc(C(N)=O)c3)c3ccccc3n2)n1", "note": "[GW876019]", "%Inh": 0},
      {"smiles": "Cc1c(O)cccc1Nc1ccnc2ccc(C(F)(F)F)cc12.Cl", "note": "[GW466413]", "%Inh": 1},
      {"smiles": "COc1ccc(Nc2nccc(-c3cccc(NC(=O)c4cc5cc(F)ccc5[nH]4)c3)n2)cc1", "note": "[GSK1229782]", "%Inh": 35},
      {"smiles": "Cc1cc(NCC(c2ccccc2)c2ccccc2)nc(NCc2ccc(C(F)(F)F)cc2)n1", "note": "[GW497681]", "%Inh": 4}
    ]}
  ]
}
